sEH activator: activators of human soluble epoxide hydrolase. AID 717. purified human sEH enzymatic activity, activator screen. activation, % at 2 µM. 91,000 tested, 0.04% active. P34913; in the data active = activation above about 37%
Cav3 T inh: blocks human Cav3.2 T-type calcium channel; Cav3.2-expressing cells, Fluo-4 calcium fluorescence FDSS; active compounds read low; B-score at 10 µM; 100,000 tested, 4% active; O95180; AID 449739;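 active = single-dose well whose peak fluorescence ratio is a statistical outlier from its plate by either plate-standardised score or position-corrected B-score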
sEH inh: soluble epoxide hydrolase (human) inhibition; recombinant human sEH enzymatic activity assay; inhibition, % at 2 µM; 91,000 tested, 0.34% active; AID 707; in the data active = inhibition above about 80%
NFkB transloc inh: blocks IL-1B driven NFkB nuclear translocation in HUVEC cells. HUVEC IL-1B NFkB p65 nuclear translocation imaging. inhibition, % at 2 µM. 94,000 tested, 0.43% active;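 active = inhibition above about 30% together with a positive call from visual inspection of the well image, limit read from the data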;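 also: nuclear over cytoplasmic p65 intensity ratio measured by imaging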
HUVEC tox IL1B: toxic to HUVEC cells under IL-1B stimulation; HUVEC cell count loss, Hoechst imaging, IL-1B stimulated; cell count reduction, % at 2 µM; 94,000 tested, 0.41% active;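 active = cell count reduction more than 3 SD above the screen-wide mean, cut at about 70% in these data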
NFkB transloc pot: enhances IL-1B driven NFkB nuclear translocation | 94,000 tested, 0.3% active | activation, % at 2 µM | AID 819 | HUVEC IL-1B NFkB p65 nuclear translocation imaging;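 active = activation above 40%, about the mean plus 3 SD, also judged a hit on visual image review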;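 also: percent activation is computed from the nuclear over cytoplasmic p65 intensity ratio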
Large screens that a line does not name were inactive. An excerpt weighted towards active compounds, which were near 4.6% of everything screened.

Cc1csc(Sc2nc3c(c(=O)[nH]c(=O)n3C)n2Cc2ccccc2Cl)n1	NFkB transloc inh 31
CCCCC1(Cc2ccc(OC)c([N+](=O)[O-])c2)C(=O)N(c2ccccc2)N(c2ccccc2)C1=O	Cav3 T inh -3.64
Brc1ccc(C2=CC(c3cccs3)n3ncnc3N2)cc1 (centres undefined)	Cav3 T inh -5.51
CN1C[C@@H]2C(c3ccccc3)C3(c4ccccc4)CC2(C3)[C@H]1c1ccccc1 (some centres undefined)	none (no result: sEH activator, sEH inh, NFkB transloc inh, HUVEC tox IL1B, NFkB transloc pot)
COc1ccc(NC(=O)c2ccc(CN3CCN(c4ccccc4)CC3)cc2)cc1	none
CS(=O)(=O)N(CC(=O)NC1CCCC1)c1cccc(F)c1	none
COc1ccc(OC)c(/C=N/N(C)c2ccccc2)c1	none
CC1(C)C2CCC1(CS(=O)(=O)N1CCCc3ccccc31)C(=O)C2 (centres undefined)	none (no result: Cav3 T inh)
COC(=O)CN1C(=O)S/C(=C/c2ccc(N3CCCCC3)o2)C1=O	Cav3 T inh -7.9
O=C(CN(Cc1ccc(Cl)c(Cl)c1)S(=O)(=O)c1ccccc1)N/N=C\c1ccc2c(c1)OCO2	none
CCOC(=O)N1CCC(NC(=O)c2cc(C(=O)NC3CCCC3)ccc2CO)CC1	NFkB transloc inh 61
CC(C)c1ccc(NC(=O)C(c2ccc3c(c2)OCO3)N2CCN(C(=O)c3ccco3)CC2)cc1 (centres undefined)	Cav3 T inh -5.2 (no result: sEH activator, sEH inh, NFkB transloc inh, HUVEC tox IL1B, NFkB transloc pot)
CC1CC(N(C(=O)c2ccco2)c2ccccc2)c2ccccc2N1 (centres undefined)	Cav3 T inh -4.3
CCOC(=O)COc1ccc(S(=O)(=O)Nc2ccc(C)cc2)cc1	none
CCN(C1CCCCC1)S(=O)(=O)c1ccc(OC)c(C)c1	Cav3 T inh -6.27
CC(C)n1c(SCc2cc(=O)[nH]c3ccccc23)nc2c1c(=O)n(C)c(=O)n2C	none (no result: sEH activator, sEH inh, NFkB transloc inh, HUVEC tox IL1B, NFkB transloc pot)
C=CCc1c(C)nc(SC)nc1Nc1ccc(C(=O)O)cc1	none
CCOC(=O)c1ccc(NC(=O)CSc2nc(NC(=O)c3ccccc3)c3c(C)c(C)oc3n2)cc1	none
Cc1nn(-c2c(Cl)cc(Cl)cc2Cl)c(=O)c2ccccc12	Cav3 T inh -5 (no result: NFkB transloc inh, HUVEC tox IL1B, NFkB transloc pot)
O=C(CCNS(=O)(=O)c1ccc(Cl)cc1)NCc1ccccn1	none
CCOC(=O)c1nnn(-c2nonc2N)c1-c1ccccc1	NFkB transloc pot 42
CC(=O)Oc1ccc2ccccc2c1C(NC(=O)Cc1ccccc1)c1ccc(Cl)cc1 (centres undefined)	Cav3 T inh -9.8
CC(NC(=S)NCCc1ccccc1)C(c1cccs1)N1CCN(Cc2ccccc2)CC1 (centres undefined)	Cav3 T inh -4.57 (no result: sEH activator, sEH inh, NFkB transloc inh, HUVEC tox IL1B, NFkB transloc pot)
COc1cccc(N2CCN(CC(=O)Nc3nnc(-c4ccccc4)s3)CC2)c1	Cav3 T inh -5.2
Cc1ccccc1NC(=O)c1cccc(N2C(=O)C3C4CCC(C4)C3C2=O)c1 (centres undefined)	none
CC(=O)Nc1cc2c(cc1C(=O)c1ccc(C)cc1)OCCO2	Cav3 T inh -5.2
CCc1ccc2[nH]c(=O)c(CN(Cc3ccccc3)C(=O)Nc3ccccc3OC)cc2c1	Cav3 T inh -4.3
CCC(C)NC(=O)CCS(=O)(=O)c1ccc2c(c1)n(C)c(=O)c(=O)n2C (centres undefined)	none (no result: sEH activator, sEH inh, NFkB transloc inh, HUVEC tox IL1B, NFkB transloc pot)
Cc1ccc(C)c(N2CCN(C(=O)CC3Sc4ccccc4NC3=O)CC2)c1 (centres undefined)	Cav3 T inh -6.9, HUVEC tox IL1B 79
Cc1ccc2nc(SCCCCOc3ccccc3)[nH]c2c1	Cav3 T inh -6.25
CCOC(=O)C1=C(C)N(C)C(C)=C(C(=O)OCC)C1c1ccc(C(=O)OC)cc1	Cav3 T inh -7
COc1ccc(NC(=S)NC(NC(=O)c2cccc(Cl)c2)C(Cl)(Cl)Cl)c([N+](=O)[O-])c1 (centres undefined)	Cav3 T inh -4.9
CCOC(=O)N=S(=O)(Oc1ccc([N+](=O)[O-])cc1)c1ccc(Cl)cc1 (centres undefined)	Cav3 T inh -4.2
Clc1ccc(/C=N/Nc2nnc(-c3ncc[nH]3)c3ccccc23)cc1	none (no result: sEH activator, sEH inh)
CC(C)c1ccc(NC(=O)C(c2ccccc2)N2CCC3(CC2)OCCO3)cc1 (centres undefined)	Cav3 T inh -7.4
Cc1ccc(NC2=NC(c3ccc(O)cc3)n3c(nc(C)cc3=O)N2)cc1 (centres undefined)	none
CN1CCN(Cc2cc(=O)oc3cc4c(cc23)CCC4)CC1	NFkB transloc pot 41.1
O=[N+]([O-])c1cc(Br)c(O)c(/C=N/Nc2nnnn2-c2cccc3ccccc23)c1	Cav3 T inh -9.26
Cc1ccc(C)c(S(=O)(=O)C(C#N)c2nc3ccccc3nc2N2CCCC2)c1 (centres undefined)	none
CC(C)(C)Cc1nnc(NS(=O)(=O)c2ccc(F)cc2)s1	NFkB transloc pot 98.4
Clc1cccc(CSc2nnc(-c3ccccn3)n2Cc2ccco2)c1	Cav3 T inh -7.6
COc1cccc(-c2nnc3sc(-c4ccco4)nn23)c1	none (no result: sEH activator, sEH inh, NFkB transloc inh, HUVEC tox IL1B, NFkB transloc pot)
CCn1c(C(=O)N2CCCC(C(=O)NCCc3ccc(C)cc3)C2)cc2sccc21 (centres undefined)	none
CC(C)(C)Cc1nnc(NS(C)(=O)=O)s1	none
CCCn1nnnc1SCC(=O)NNC(=O)C1CCCCC1	none (no result: Cav3 T inh)
O=C(c1cccc(Cl)c1)N1CCC(=O)N(C(COCc2cccc(Cl)c2)Cc2ccccc2)CC1 (centres undefined)	none (no result: sEH activator, sEH inh, NFkB transloc inh, HUVEC tox IL1B, NFkB transloc pot)
Cc1ccc(-n2c(CNc3ccc(F)cc3)nnc2SCC(=O)NCc2ccco2)cc1	Cav3 T inh -5.2
CC(C)(C)NC(=O)CCC1COc2ccccc2O1 (centres undefined)	none
O=C1CN(C(=O)COC(=O)c2ccccc2NCc2ccco2)c2ccccc2N1	Cav3 T inh -3.8
O=C(CSCc1ccc(F)cc1)Nc1nc2c(s1)CCCC2	Cav3 T inh -6.6 (no result: NFkB transloc inh, HUVEC tox IL1B, NFkB transloc pot)
CCOC(=O)c1c(CN2CCC(C)CC2)oc2ccc(OC)cc12	Cav3 T inh -4.2
COCCn1nnnc1C(C(C)C)N1CCN(C(=O)c2ccco2)CC1 (centres undefined)	HUVEC tox IL1B 88
COc1ccc(C2CC(=O)N3C(=C2C#N)SCC3(O)c2ccccc2)cc1 (centres undefined)	Cav3 T inh -6.04 (no result: sEH activator, sEH inh)
Cc1ccc(C(=O)Cn2nnc3ccccc32)cc1	none
O=C(COC(=O)c1ccccc1[N+](=O)[O-])c1ccc(C2CCCCC2)cc1	none
Cc1ccc(C)c2[nH]c(=O)c(CN(Cc3ccco3)C(=O)Nc3ccccc3)cc12	Cav3 T inh -6
CS(=O)(=O)N1CCC(C(=O)Nc2ccccc2)CC1	none
NC(=O)SCC(=O)Nc1ccc(Cl)c(Cl)c1	none (no result: Cav3 T inh)
O=C(CCc1nc(-c2ccccc2F)no1)NCCc1ccccc1Cl	Cav3 T inh -7.8
CCn1c(CNC(=O)c2ccco2)nnc1SCC(=O)Nc1cc(C(F)(F)F)ccc1Cl	Cav3 T inh -4.5
O=C(NCC1CCCO1)C1CCN(c2ccc(S(=O)(=O)N3CCCC3)cc2)CC1 (centres undefined)	none
COc1cccc(CN(Cc2ccco2)C(c2ccc(F)cc2)c2nnnn2C(C)(C)C)c1 (centres undefined)	none
O=C(Cn1cnc2c(nnn2Cc2ccc(Cl)cc2)c1=O)N1CCN(c2ccccc2)CC1	Cav3 T inh -4.42 (no result: sEH activator, sEH inh, NFkB transloc inh, HUVEC tox IL1B, NFkB transloc pot)
COC(=O)CSc1nc2ccc(C)cc2[nH]1	none
O=S(=O)(NCc1cc(-c2ccccc2Cl)no1)c1ccc(Cl)cc1	Cav3 T inh -7.2
COCCCNC(=O)c1ccc2c(c1)CCN2S(C)(=O)=O	none
COc1ccc(C(CC(=O)NCc2ccco2)c2ccc(F)cc2)cc1 (centres undefined)	none (no result: NFkB transloc inh, HUVEC tox IL1B, NFkB transloc pot)

Screening data from PubChem.
